PubChem BioAssay AID1851 (National Center for Advancing Translational Sciences (NCATS), 2009)
Hit rate of the full screen: of about 16,000 compounds, about 5,800 (36%) were called active. Another 23% or so got no clear call; they are omitted. The list shows a part of the results. Unmarked numbers belong to inactive results. The call rests on the fitted dose curve; in most records, active means well fitted curve in the direction sought with a large enough effect; inconclusive means small, poorly fitted or top-dose-only effect, or effect the other way; inactive means no such curve, though single readings can be large or run the other way.

These compounds were tested against Cytochrome P450 2C19 (Homo sapiens) (UniProt P33261) (assay: Cytochrome panel assay with activity outcomes). Details: recombinant CYP, pro-luciferin dealkylation, luminescence, p450-cyp2c19; series mostly up to 57.1 µM; activity, negative = inhibition: at the top concentration.
On the % scale 0 is the no-effect control and ±100 the full control effect.

Sequence of Cytochrome P450 2C19 (Homo sapiens) (P33261 whole entry, looked up): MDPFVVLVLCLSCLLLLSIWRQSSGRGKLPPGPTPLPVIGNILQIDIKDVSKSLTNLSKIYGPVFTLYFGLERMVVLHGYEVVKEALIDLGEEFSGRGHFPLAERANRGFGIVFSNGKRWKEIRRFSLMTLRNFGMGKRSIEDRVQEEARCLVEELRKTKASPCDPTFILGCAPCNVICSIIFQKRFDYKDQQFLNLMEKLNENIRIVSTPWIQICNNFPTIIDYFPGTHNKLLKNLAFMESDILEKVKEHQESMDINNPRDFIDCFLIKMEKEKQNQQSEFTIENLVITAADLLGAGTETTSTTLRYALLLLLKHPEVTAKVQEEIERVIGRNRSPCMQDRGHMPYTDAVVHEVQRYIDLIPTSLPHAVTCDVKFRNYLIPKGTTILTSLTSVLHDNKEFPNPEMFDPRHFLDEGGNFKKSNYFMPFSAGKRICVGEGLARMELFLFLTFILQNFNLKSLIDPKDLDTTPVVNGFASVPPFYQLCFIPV

SMILES	activity, negative = inhibition	AC50
CC(C)(C)NC(=O)CSc1nnc(Cc2ccc3c(c2)OCO3)n1C1CCCCC1	-6.41%	
Cc1nnc(SCC(=O)N2CC(=O)Nc3ccccc32)n1Cc1ccccc1	1.13%	
Cc1nnc(S(=O)(=O)c2ccc(N=Nc3c(N)nc(N)nc3N)cc2)s1	32.1% [at 11.4 µM]	
O=C(COc1ccccc1-c1ccccc1)N/N=C/c1cccc2ccccc12		2.24 µM (active)
Cc1ccccc1S(=O)(=O)O[C@@H]1NS(=O)(=O)c2ccccc21	24% [at 11.4 µM]	
COc1cc(CNn2nnnc2N)ccc1OCc1c(Cl)cccc1Cl		2.51 µM (active)
CCOC(=O)C(C)Sc1nnc(CNC(=O)c2ccc(OC)cc2)n1C1CCCCC1 (stereo not drawn)		5.01 µM (active)
Cc1cc(Oc2ccccc2)nc(NCc2ccccc2)n1		3.16 µM (active)
O=C1[C@@H]2[C@H]3[C@H](O)[C@H](O)C/C(=N/OCc4ccccc4)[C@H]3CC[C@H]2C(=O)N1c1ccc(F)cc1F	-4.38% [at 11.4 µM]	
C=CCNCCOCCOc1ccc(C)cc1[N+](=O)[O-]	-79.6%	
NCCCCNCCCN		inactive
N[C@@H](CSCc1ccccc1)C(=O)O	-4.77% [at 11.4 µM]	
O=C(Nc1ccc(F)cc1F)c1cccn1-c1ncc(C(F)(F)F)cc1Cl		10 µM (active)
O=C(N/N=C/C=C/c1ccccc1)c1cc2c(ccc3ccccc32)o1	28.5%	
Clc1ccc(CSc2nccn2Cc2ccccc2)cc1		0.224 µM (active)
COCCn1c(=O)cnc2cnc(Oc3ccc(OC)cc3)nc21	-29.1%	
CC(C)(C)n1nnnc1C(c1cccnc1)N(Cc1ccccc1)Cc1ccco1 (stereo not drawn)		11.2 µM (active)
CCCCCCc1c(C[C@H](N)C(=O)O)o[nH]c1=O		inactive
CC(Oc1ccccc1)c1ccnn1S(=O)(=O)c1ccccc1 (stereo not drawn)		2 µM (active)
Cc1ccc(S(=O)(=O)/C=C\C#N)cc1		5.01 µM (active)
COCCn1c(=O)c(-c2ccc(OC)cc2)nc2cnc(N3CCNCC3)nc21	-6.8%	
Cc1ccc(Sc2cc(Cl)nc(N)n2)cc1	15.3%	
Clc1ccc2c(c1)C=Nc1c(NCc3ccccc3)ncnc1O2	-48.4%	
CC(=O)NCCc1c(Cc2ccccc2)[nH]c2ccccc12		25.1 µM (active)

SMILES	activity, negative = inhibition	AC50
O=c1[nH]c(SCc2ccccc2[N+](=O)[O-])nc2nc[nH]c12	23.8% [at 11.4 µM]	
Cc1nc2cnc(Oc3cccc(Cl)c3)nc2n(C[C@H]2CCCO2)c1=O	-16.9%	
C/C(=N\NC(=O)Cc1ccc(Cl)cc1)c1ccccn1		5.01 µM (active)
O=C(c1cccc(F)c1)N1CCC2(CC1)CCN(C(c1ccccc1)c1ccccc1)CC2	-40.6%	
CCOc1ccc(C(=O)NC(=S)N(Cc2ccccc2)Cc2ccccc2)cc1		8.91 µM (active)
CN(Cc1ccco1)c1cc(-c2ccc3c(c2)OCO3)ncn1		10 µM (active)
CCOc1cc(CNc2ccc(OC)cc2)cc(Br)c1OCC(=O)NC(C)(C)C		5.62 µM (active)
Cc1ccc(NS(=O)(=O)c2cc(C(=O)NCc3ccccn3)ccc2Cl)cc1		5.01 µM (active)
c1cncc(CNCc2cccnc2)c1	5.45% [at 11.4 µM]	
COc1ccc(C(=O)N2CCC3(CCN(Cc4cc(C(F)(F)F)cc(C(F)(F)F)c4)CC3)CC2)cc1	-12.6%	
Cn1c(-c2ccc(F)cc2)cnc1NCc1ccc(F)cc1		2.51 µM (active)
c1cn(-c2ccnc(-c3ccc4c(c3)OCO4)n2)cn1		10 µM (active)
CCN1CCC[C@H]1CNC(=O)c1c(OC)ccc(Br)c1OC	-5.06% [at 25.6 µM]	
CCCC[C@@H]1CN2[C@H](c3ccc(Br)cc3)[C@@H](C)CC[C@H]2C(=O)O1	-43.3% [at 11.4 µM]	
O=C(Nc1cccc2ccccc12)/C(=C/c1ccc([N+](=O)[O-])cc1)NC(=O)c1ccccc1		7.94 µM (active)
COc1ccc(S(=O)(=O)N(CCc2ccccc2)CC(=O)N2CCOCC2)cc1		10 µM (active)
COC(=O)[C@@H]1CC[C@H](C)[C@@H](c2ccc(C)cc2)N1C(=O)c1ccc(/C=N\OCC[C@@H]2C=C[C@H](OC(C)=O)[C@H](COC(C)=O)O2)cc1	-15.5% [at 11.4 µM]	
c1cncc(CNc2ncncc2-c2ccc3c(c2)OCO3)c1		0.2 µM (active)
N=C(N)c1ccccc1	-22%	
Cc1cc(C)c(NC(=O)CS(=O)CC(=O)NCCCc2ccccc2)c(C)c1 (stereo not drawn)	-9.86%	
Cc1ccc(S(=O)(=O)ON=C2CCN(S(=O)(=O)c3ccccc3)CC2)cc1	-29%	
CCOC(=O)c1sc(N(Cc2ccccc2)C(=O)CN2C(=O)CN(C)C2=O)nc1C		15.8 µM (active)
COCCn1c(=O)c(CCc2ccccc2)nc2cnc(OC)nc21		0.794 µM (active)
COC(=O)c1ccc(NC(=O)c2cc3sccc3n2C)cc1		7.94 µM (active)
